Assay results reported in PubChem BioAssay.
Several values for one entry are separate records, joined by “and”; a condition that tells them apart may be missing. Identical values can stand only once. Results filed as inconclusive are left out. Activity calls are given as the source filed them.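 The calls were made as follows, unless noted: active = normalized viability below 100% at a tested concentration; inactive = the rest.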

Assays:
[1] = liver-stage malaria parasite growth inhibition, primary screen, cell-based, HepG2, luciferase luminescence, HepG2 viability (AID 624349; in the data active = parasite load remaining mostly below about 12%, no sharp cut-off; inactive = mostly above about 10%;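 also: 100% = mean of DMSO negative control wells on the same plate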); conditions: P. berghei liver stage in HepG2, luciferase luminescence, concentration not given here; parasite load remaining: stronger effect = lower value; viability: measured here: HepG2 viability without parasites
[2] = system: Aerobactin synthetase IucA (Klebsiella pneumoniae); test: IucA aerobactin synthetase inhibitors, biochemical, Tocris library, absorbance (AID 1345561; call rule not given here;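 also: 100% = enzyme without compound and 0% = no enzyme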); conditions: purified IucA enzyme assay, absorbance (OD) read-out; stronger effect = lower value;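 tested at 8 µM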
[3] = growth inhibition of DIPG glioma cells, dose response, cell-based, SU-DIPG-XIII, MIPE4.0, CellTiter-Glo, qHTS (AID 1347061; cut-off not given, nearly all actives have AC50 up to about 37 µM;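 also: cells exposed to compound for 48 hours before readout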); conditions: SU-DIPG-XIII viability, CellTiter-Glo ATP luminescence
[4] = growth inhibition of DIPG glioma cells, dose response, cell-based, JHH-DIPG-1, MIPE4.0, CellTiter-Glo, qHTS (AID 1347062; cut-off not given, nearly all actives have AC50 up to about 27 µM); conditions: JHH-DIPG-1 viability, CellTiter-Glo ATP luminescence
[5] = growth inhibition of DIPG glioma cells, dose response, cell-based, SU-DIPG-IV, MIPE4.0, CellTiter-Glo, qHTS (AID 1347063; cut-off not given, nearly all actives have AC50 up to about 30 µM;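 also: compound exposure lasted 48 hours before the viability readout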); conditions: SU-DIPG-IV viability, CellTiter-Glo ATP luminescence
[6] = viability loss in pontine glioma line – cell-based, SU-DIPG-XXV, MIPE5.0, CellTiter-Glo, qHTS, dose response (AID 1347065; cut-off not given, nearly all actives have AC50 up to about 26 µM;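 also: cells exposed to compound for 48 hours before ATP readout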); conditions: CellTiter-Glo ATP luminescence
[7] = SU-DIPG-VI glioma cell viability, MIPE4.0 library, CellTiter-Glo luminescence, qHTS (AID 1347066; cut-off not given, nearly all actives have AC50 up to about 30 µM;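 also: cells exposed to compound for 48 hours before readout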); conditions: CellTiter-Glo ATP luminescence
[8] = JHH-DIPG-1 glioma cell viability, MIPE5.0 library, CellTiter-Glo luminescence, qHTS (AID 1347067; cut-off not given, nearly all actives have AC50 up to about 26 µM;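 also: cells exposed to compound for 48 hours before readout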); conditions: JHH-DIPG-1 glioma viability, CellTiter-Glo ATP luminescence
[9] = SU-DIPG-XXV glioma cell viability, MIPE5.0 library, qHTS (AID 1347068; cut-off not given, nearly all actives have IC50 up to about 30 µM)
[10] = sensitizers of A549 cells to miR-34 induction, primary screen, imaging, A549 dox-inducible miR-34, nuclei and caspase counts (AID 1347080;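 active = compounds whose cell count with miR-34 switched on is under 0.7 times the count with it off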); conditions: A549 miR-34 inducible, Hoechst nuclei count, 48 h
[11] = modifiers of HSF1 nuclear foci, imaging, Selleck Cancer Library (AID 1347162; in the data active = plate-normalised HSF1 focus index below about 0.46); conditions: human cells, at 10 µM; SSMD: measured here: HSF1 foci SSMD mean; cell count: measured here: cell number; plate-normalised HSF1 focus index: stronger effect = lower value
[12] = ovarian cancer cell viability with rucaparib, profiling panel, oncology-focused library, rucaparib conditional (AID 1508598); conditions: patient-derived ovarian cancer cells, CellTiter-Glo viability, 144 h, stronger effect = lower value
[13] = viability rescue of complex I mutant cybrids, primary screen, cell-based, galactose medium, ATP luminescence (AID 1645843;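 active = z-score of at least 1.8 in each of two replicates, scored against plate mean and spread of sample wells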;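 also: positive z means more ATP and so rescue of galactose-driven cybrid death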); conditions: complex I mutant cybrid cells, 72 h, stronger effect = higher value
[14] = circadian clock period modulators, cell-based, LOPAC library, luminescence reporter (AID 2774; call rule not given here;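 also: values are relative to mean of DMSO wells on each plate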); conditions: circadian reporter cells, at 7 µM, actives lie on both sides
[15] = system: Hepatitis C virus NS3 helicase; test: HCV NS3 helicase inhibitors, primary screen, biochemical, fluorescence polarization, LOPAC1280 library (AID 687035; in the data active = inhibition above about 37%); conditions: Purified HCV NS3 helicase, Cy5-dT15 ssDNA binding fluorescence polarization; stronger effect = higher value; concentration not given here
[16] = Cy5 fluorescence quenching or enhancement artefacts, artefact control for HCV NS3 helicase inhibitor project, biochemical, LOPAC1280 (AID 687037; call rule not given here); conditions: Cy5-DNA-NS3h complex fluorescence interference counterscreen
[17] = phospholipid biosynthesis inhibitors in animal cells, primary screen, cell-based, LOPAC library, screen 4 (AID 1347384; call rule not given here); conditions: phospholipid biosynthesis inhibition screen, at 10 µM
[18] = stronger effect = lower value, cell number ratio, induced over uninduced
[19] = measured here: relative caspase fold change +Dox/-Dox
[20] = measured here: total cells with miR-34 induction, stronger effect = lower value
[21] = measured here: total cells without miR-34 induction

C[C@@H](N)C1CCC(C(=O)Nc2ccncc2)CC1 (some centres undefined)
7180: cell count [11]
3.4: SSMD [11]
0.978 and 1.24: fold change [10, 19]
142%: viability [1]
5470 and 10600: cell count [10, 21]
active: viability ([12]; at 0.000305 µM, OCI-P5x cells, with rucaparib 20 µM, 100% = cells with rucaparib alone) 93.5% | viability ([12]; at 0.000305 µM, OCI-P5x cells, without rucaparib) 93.7% | viability ([12]; at 0.00122 µM, OCI-P5x cells, with rucaparib 20 µM, 100% = cells with rucaparib alone) 96.3% | viability ([12]; at 0.00122 µM, OCI-P5x cells, without rucaparib) 92.8% | viability ([12]; at 0.00488 µM, OCI-P5x cells, with rucaparib 20 µM, 100% = cells with rucaparib alone) 99.1% | viability ([12]; at 0.00488 µM, OCI-P5x cells, without rucaparib) 96.4% | viability ([12]; at 0.0195 µM, OCI-P5x cells, with rucaparib 20 µM, 100% = cells with rucaparib alone) 89.2% | viability ([12]; at 0.0781 µM, OCI-P5x cells, with rucaparib 20 µM, 100% = cells with rucaparib alone) 96.5% | viability ([12]; at 0.313 µM, OCI-P5x cells, with rucaparib 20 µM, 100% = cells with rucaparib alone) 99.7% | viability ([12]; at 0.313 µM, OCI-P5x cells, without rucaparib) 97.9% | viability ([12]; at 5 µM, OCI-P5x cells, with rucaparib 20 µM, 100% = cells with rucaparib alone) 94.4% | viability ([12]; at 5 µM, OCI-P5x cells, without rucaparib) 99.6%
inactive: parasite load remaining [1] 75.2% | remaining activity [2] 114% | outcome [3] | outcome [4] | outcome [5] | outcome [6] | outcome [7] | outcome [8] | outcome [9] | fold change [10, 18] 0.864 and 0.892 | plate-normalised HSF1 focus index [11] 1.19 | viability ([12]; at 0.000305 µM, OCI-C5x cells, with rucaparib 10 µM, 100% = cells with rucaparib alone) 112% | viability ([12]; at 0.000305 µM, OCI-C5x cells, without rucaparib) 113% | viability ([12]; at 0.00122 µM, OCI-C5x cells, with rucaparib 10 µM, 100% = cells with rucaparib alone) 112% | viability ([12]; at 0.00122 µM, OCI-C5x cells, without rucaparib) 109% | viability ([12]; at 0.00488 µM, OCI-C5x cells, with rucaparib 10 µM, 100% = cells with rucaparib alone) 115% | viability ([12]; at 0.00488 µM, OCI-C5x cells, without rucaparib) 112% | viability ([12]; at 0.0195 µM, OCI-C5x cells, with rucaparib 10 µM, 100% = cells with rucaparib alone) 106% | viability ([12]; at 0.0195 µM, OCI-C5x cells, without rucaparib) 112% | viability ([12]; at 0.0195 µM, OCI-P5x cells, without rucaparib) 102% | viability ([12]; at 0.0781 µM, OCI-C5x cells, with rucaparib 10 µM, 100% = cells with rucaparib alone) 113% | viability ([12]; at 0.0781 µM, OCI-C5x cells, without rucaparib) 107% | viability ([12]; at 0.0781 µM, OCI-P5x cells, without rucaparib) 102% | viability ([12]; at 0.313 µM, OCI-C5x cells, with rucaparib 10 µM, 100% = cells with rucaparib alone) 106% | viability ([12]; at 0.313 µM, OCI-C5x cells, without rucaparib) 120% | viability ([12]; at 1.25 µM, OCI-C5x cells, with rucaparib 10 µM, 100% = cells with rucaparib alone) 117% | viability ([12]; at 1.25 µM, OCI-C5x cells, without rucaparib) 113% | viability ([12]; at 1.25 µM, OCI-P5x cells, with rucaparib 20 µM, 100% = cells with rucaparib alone) 106% | viability ([12]; at 1.25 µM, OCI-P5x cells, without rucaparib) 102% | viability ([12]; at 5 µM, OCI-C5x cells, with rucaparib 10 µM, 100% = cells with rucaparib alone) 110% | viability ([12]; at 5 µM, OCI-C5x cells, without rucaparib) 107% | z-score [13] -0.445
4720 and 9420: cell count [10, 20]

COc1ccc(-c2oc3cc(OC)ccc3c2C(=O)c2ccc(C#N)cc2)cc1
7780: cell count [10, 21]
6920: cell count [11]
1.26: fold change [10, 19]
inactive: remaining activity [2] 104% | outcome [3] | outcome [4] | fold change [10, 18] 0.933 | plate-normalised HSF1 focus index [11] 1.2 | z-score [13] 0.755
3.38: SSMD [11]
7250: cell count [10, 20]

COc1cc2c(cc1O)CC[C@@H]1[C@@H]2CC[C@]2(C)[C@@H](O)CC[C@@H]12
inactive: inhibition [15] -1% | fluorescence ratio (interference) [16] 1 | remaining activity [2] 112% | fold change [10, 18] 1.15 and 1.13 | plate-normalised HSF1 focus index [11] 1.07 | outcome [17] | z-score [13] 0.06 and 0.18
active: period change [14] -1.4 h | AC50 [6] 1480 nM | AC50 [8] 3720 nM
1.78: SSMD [11]
0.815 and 0.616: fold change [10, 19]
2600 and 1620: cell count [10, 20]
2270 and 1440: cell count [10, 21]
7300: cell count [11]

COc1ccc(Nc2nccc(NCCO)n2)cc1
2.19 and 1.76: fold change [10, 19]
inactive: remaining activity [2] 124% | outcome [3] | outcome [4] | outcome [5] | outcome [6] | outcome [7] | outcome [8] | outcome [9] | fold change [10, 18] 0.983 and 0.953 | z-score [13] -0.315
6320 and 9660: cell count [10, 21]
6220 and 9200: cell count [10, 20]
